# PubChem BioAssay (NCATS)
# Records with an inconclusive call do not appear. Entries that show only a call come without a potency. The source made the active and inactive calls. Calls follow the shape of the dose curve; as a rule, active = well fitted inhibition curve with a large enough effect; inconclusive = small, poorly fitted or top-dose-only effect; inactive = no such curve, though single readings can be large or run the other way.
# Columns and labels:
# [1] = test system: Zika virus NS2B-NS3 protease (unlinked complex); experiment: Primary screen GU Rhodamine qHTS for Zika virus inhibitors: Unlinked NS2B-NS3 protease assay (AID 1347159); also: nearly all actives have a fitted effect of over 60% in size
# Procedure, shortened: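 Noncovalent NS2B hydrophilic domain/NS3 protease complex (25 nM final) in 10 mM Tris-HCl pH 8.0, 0.01% Tween 20, preincubated 15 min with compounds (up to 114 microM), then 1.5 microM Rhodamine110 substrate. Fluorescence change over 15 min fitted to 4-parameter Hill.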
# [2] = test system: Zika virus NS2B-NS3 protease (linked construct); experiment: Primary screen NINDS Rhodamine qHTS for Zika virus inhibitors (AID 1347160); also: nearly all actives have a fitted effect of over 55% in size
# Procedure, shortened: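 Purified NS2B-NS3 protease with the NS2B hydrophilic domain joined by a flexible linker (25 nM) in 10 mM Tris-HCl pH 8.0, 0.01% Tween 20, preincubated 15 min at RT with compound; Rhodamine110 peptide substrate 1.5 µM; fluorescence change over 15 min; 4-parameter Hill fit.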
Structure (SMILES),Potency [1],Potency [2],"activity change, negative = inhibition [1]","activity change, negative = inhibition [2]"
C=C1C[C@]23C[C@H]1CC[C@H]2C1=C[C@H]2OC(=O)[C@@](C)([C@H]1[C@@H]3C(=O)O)[C@H]2O,inactive,inactive,,
C[C@@H]1O[C@@H](O[C@@H]2[C@@H](O)[C@H](O[C@H]3[C@H](O[C@H]4CC[C@@]5(C)C(CC[C@]6(C)C5CC=C5[C@@H]7CC(C)(C)CC[C@]7(C(=O)O[C@@H]7O[C@H](CO)[C@@H](O)[C@H](O)[C@H]7O[C@@H]7O[C@@H](C)[C@H](O[C@@H]8O[C@@H](C)[C@H](O)[C@@H](O)[C@H]8O)[C@@H](O)[C@H]7O)CC[C@]56C)[C@@]4(C)CO)O[C@H](C(=O)O)[C@@H](O)[C@@H]3O)O[C@H](CO)[C@H]2O)[C@H](O)[C@H](O)[C@H]1O (stereo partly specified),,,22.9% [at 19.1 µM] (inactive),3.12% [at 10.7 µM] (inactive)
CC(C)Oc1ccc(C(=O)NC(CNC(=O)CN(C)C)Cc2ccc(-c3cn4cccc(C(C)O)c4n3)cc2)cc1Cl (stereo unspecified),inactive,inactive,,
O=C(O)c1ccc(OC2OC(CO)C(O)C(O)C2O)cc1 (stereo unspecified),inactive,inactive,,
CC1=CC(=O)C2C(C)(C)CCC[C@]2(C)[C@H]1CO (stereo partly specified),inactive,inactive,,
CN1C2CCC1CC(OC(=O)[C@H](CO)c1ccccc1)C2 (stereo partly specified),inactive,inactive,,
COC1/C=C/C(C)(O)C(SCC(N)C(=O)O)CC(=O)OC(C)C(C)CC/C=C/1C (stereo unspecified),inactive,inactive,,
COc1c2cc(c(O)c1OC)-c1cc(ccc1O)CCC(O)CCCC2 (stereo unspecified),inactive,inactive,,
COC(=O)Cc1cc2c(c([N+](=O)[O-])c1)N(C(=O)CC[C@H](N)C(=O)O)CC2,inactive,inactive,,
COc1cc2c(NC3CCN(CC4CCCCC4)CC3)nc(N3CCCN(C(C)C)CC3)nc2cc1OCCCN1CCCCC1,inactive,inactive,,
C[C@@H]1CC[C@@]2(OC1)O[C@H]1C[C@H]3[C@@H]4CC=C5C[C@@H](O)CC[C@]5(C)[C@H]4CC[C@]3(C)[C@H]1[C@@H]2C,inactive,inactive,,
CC(C)O[C@@H]1O[C@H](CO)[C@@H](O)[C@H](O)[C@H]1O,inactive,inactive,,
CC(=O)NC[C@H]1CN(c2ccc(N3CCN(C(=O)CO)CC3)c(F)c2)C(=O)O1,inactive,inactive,,
CC[C@H]1OC(=O)[C@H](C)[C@@H](O[C@H]2C[C@@](C)(OC)[C@@H](O)[C@H](C)O2)[C@H](C)[C@@H](O[C@@H]2O[C@H](C)C[C@H](N(C)C)[C@H]2O)[C@](C)(O)C[C@@H](C)C(=O)[C@H](C)[C@H]2OC(=O)O[C@@]21C,inactive,inactive,,
C[C@@H]1N[C@H]2N(C1=O)c1ccccc1[C@@]2(O)C[C@@H]1C(=O)N[C@@H](C)c2nc3ccccc3c(=O)n21,inactive,inactive,,
C=C1C(O)C[C@@H]2C(C(=O)O)=CO[C@@H](O[C@@H]3O[C@H](CO)[C@@H](O)[C@H](O)[C@H]3OC(=O)c3ccc(O)cc3)[C@H]12 (stereo partly specified),inactive,inactive,,
CC(=O)O[C@@H]1[C@H](O[C@@H]2O[C@@H](CO)[C@H](O)[C@H]2O)[C@@H](O[C@@H]2O[C@@H](C)[C@H](O[C@@H]3OC[C@@H](O)[C@H](O)[C@H]3O)[C@@H](O)[C@H]2O)[C@H](OC(=O)[C@]23CCC(C)(C)C[C@H]2C2=CCC4[C@@]5(C)CC[C@H](O[C@@H]6O[C@H](C(=O)O)[C@@H](O)[C@H](O)[C@H]6O[C@@H]6O[C@H](CO)[C@H](O)[C@H](O)[C@H]6O)[C@@](C)(C=O)C5CC[C@@]4(C)[C@]2(C)CC3)O[C@@H]1C (stereo partly specified),,,10.7% [at 19.1 µM] (inactive),-19.7% [at 10.7 µM] (inactive)
c1cc(Nc2cc(C3CC3)[nH]n2)nc(Nc2ccc3nc[nH]c3c2)n1,inactive,inactive,,
CC(Oc1cc(-n2cnc3ccc(CN4CCN(C)CC4)cc32)sc1C(N)=O)c1ccccc1C(F)(F)F (stereo unspecified),inactive,inactive,,
CC12CCC3c4ccc(O)cc4CCC3C1CC(OC1OC(C(=O)O)C(O)C(O)C1O)C2O (stereo unspecified),inactive,inactive,,
COC(=O)C[C@H]1C(C)(C)[C@H](OC(C)=O)C2CC3=C4CC(=O)O[C@@H](c5ccoc5)[C@]4(C)CCC3[C@@]1(C)C2=O (stereo partly specified),inactive,inactive,,
CC1CCC2(C(=O)O)CCC3(C)C(=CCC4C5(C)CCC(OC(=O)/C=C/c6ccccc6)C(C)(C)C5CCC43C)C2C1C (stereo unspecified),inactive,inactive,,
CC(C)(C)c1cc(Br)cc([C@H](CC(=O)O)NC(=O)CNC(=O)c2cc(O)cc(NC3=NCC(O)CN3)c2)c1 (stereo partly specified),inactive,inactive,,
CC(=O)C12OC(C)(C)OC1CC1C3CCC4=CC(=O)C=CC4(C)C3(F)C(O)CC12C (stereo unspecified),inactive,inactive,,
COc1cc2ncnc(Nc3cccc(O)c3)c2cc1OC,inactive,inactive,,
C[C@@H]1C(=O)O[C@H]2[C@@H](O)C34[C@H]5C[C@@H](C(C)(C)C)C36[C@@H](OC(=O)[C@@H]6O)O[C@@]4(C(=O)O5)[C@@]12O (stereo partly specified),inactive,inactive,,
CC(O)c1cc(C(=O)N[C@@H](C)Cn2ccc(-c3ccc(C#N)c(Cl)c3)n2)n[nH]1 (stereo partly specified),inactive,inactive,,

Structure (SMILES),Potency [1],Potency [2],"activity change, negative = inhibition [1]","activity change, negative = inhibition [2]"
NC1CCC(Nc2cc(-c3cccc(NCc4cccc(F)c4)n3)c(Cl)cn2)CC1 (stereo unspecified),inactive,inactive,,
O=C(C(c1ccccc1)c1ccccc1)N1CCN(CC(O)COc2cccc3ncccc23)CC1 (stereo unspecified),inactive,inactive,,
O=C1NC(Cc2c[nH]c3ccccc23)C(=O)NC1Cc1cnc[nH]1 (stereo unspecified),inactive,inactive,,
CC1CCN(C(=O)CC#N)CC1N(C)c1ncnc2[nH]ccc12 (stereo unspecified),inactive,inactive,,
O=C(O)COCCN1CCN([C@H](c2ccccc2)c2ccc(Cl)cc2)CC1,inactive,inactive,,
CC1(C)CC2C=C(C(=O)O)C3COC(=O)C(O)(CO)C23C1 (stereo unspecified),inactive,inactive,,
CN(C)C/C=C/C(=O)Nc1cc2c(Nc3ccc(F)c(Cl)c3)ncnc2cc1OC1CCOC1 (stereo unspecified),inactive,inactive,,
C=C1C[C@]23C[C@H]1[C@@H](O)C[C@H]2[C@@]12C=C[C@H](O)[C@@](C)(C(=O)O1)[C@H]2[C@@H]3C(=O)O,inactive,inactive,,
CN1CCc2nc(C(=O)N[C@@H]3C[C@@H](C(=O)N(C)C)CC[C@@H]3NC(=O)C(=O)Nc3ccc(Cl)cn3)sc2C1,inactive,inactive,,
CC(C)[C@@H]1C(=O)N(S(C)(=O)=O)[C@@H]2CCN(C(=O)/C=C/CN3CCCCC3)[C@H]21,inactive,inactive,,
COc1cc(N2CCC(N3CCN(C)CC3)CC2)ccc1Nc1ncc(Cl)c(-c2c[nH]c3ccccc23)n1,inactive,inactive,,
C/C=C(\C)C(=O)O[C@@H]1CC2[C@@H](CC=C3C[C@@H](O[C@H]4C[C@H](OC)[C@H](O[C@H]5C[C@H](OC)[C@H](O[C@@H]6O[C@H](C)[C@@H](O[C@H]7C[C@H](OC)[C@H](O[C@@H]8O[C@H](CO)[C@@H](O)[C@H](O)[C@H]8O)[C@@H](C)O7)[C@H](OC)[C@H]6O)[C@@H](C)O5)[C@@H](C)O4)CC[C@@]32C)[C@@]2(O)CC[C@H](C(C)=O)[C@@]12C (stereo partly specified),,,8.5% [at 19.1 µM] (inactive),18.6% [at 10.7 µM] (inactive)
COC(=O)CC(O)C1OC(c2ccccc2)C(O)C1O (stereo unspecified),inactive,inactive,,
C[C@@H]1O[C@@H](O[C@H]2[C@H](O)[C@@H](O[C@@H]3O[C@H](CO)[C@@H](O)[C@H](O[C@@H]4O[C@H](CO)[C@@H](O)[C@H](O)[C@H]4O)[C@H]3O)[C@H](O[C@H]3CC[C@@]4(C)C(=CC[C@@H]5C4CC[C@@]4(C)C5C[C@@H]5OC6(CC[C@@](C)(CO[C@@H]7O[C@H](CO)[C@@H](O)[C@H](O)[C@H]7O)O6)[C@@H](C)[C@@H]54)C3)O[C@@H]2CO)[C@H](O)[C@H](O)[C@H]1OC1OC(CO)C(O)C(O)C1O (stereo partly specified),,,-17.5% [at 19.1 µM] (inactive),-10.4% [at 10.7 µM] (inactive)
CC(C)[C@H]1CC[C@@]2(O)COC(=O)[C@H]2[C@@H]1/C=C(\CO)C(=O)O,inactive,inactive,,
CC(=O)N[C@@H](CCCCN)C(=O)N(C)[C@@H](CC(C)C)C(=O)N[C@H](C(=O)N(C)[C@@H](Cc1ccccc1)C(=O)N[C@H](Cc1ccccc1)C(N)=O)C(C)C,,,0% [at 11.5 µM] (inactive),25% [at 4.91 µM] (inactive)
CN1CCN(c2ccc(C(=O)Nc3n[nH]c4ccc(Cc5cc(F)cc(F)c5)cc34)c(NC3CCOCC3)c2)CC1,inactive,inactive,,
CN(C)C1CCN(C(=O)c2ccc(NC(=O)Nc3ccc(-c4nc(N5CCOCC5)nc(N5CCOCC5)n4)cc3)cc2)CC1,inactive,inactive,,
CC(C)C1=CC2C(CC[C@]2(C)O)[C@](C)(O)CC1 (stereo partly specified),inactive,inactive,,
CC(C)C(CO)Nc1nc(Nc2ccc(C(=O)O)c(Cl)c2)c2ncn(C(C)C)c2n1 (stereo unspecified),inactive,inactive,,
CN1CCC(Nc2nc(Nc3ccc(Oc4ccccc4)cc3)c3c(=O)[nH]cc(Br)c3n2)CC1,inactive,inactive,,
C=C1C(=O)O[C@H](CCC)[C@H]1C(=O)O,inactive,inactive,,
CC(=O)NC1C(OC(C)(C)C2CCC3(C)C=C(C4CCC5C4(C)CC(O)C4OC(C(C)(C)O)CCC45C)CCC3O2)OC(CO)C(O)C1O (stereo unspecified),inactive,inactive,,
CC1=C(C)C(=O)OC(C(C)C2CCC3C4C5OC5C5(O)CC(OC6OC(CO)C(OC7OC(C)C(O)C(O)C7O)C(O)C6O)CC(O)C5(C)C4CCC23C)C1 (stereo unspecified),inactive,inactive,,
N#Cc1cc(F)cc(-c2nc(-c3ccccn3)no2)c1,inactive,inactive,,
C=CC(C)(CC/C=C(\C)C(=O)OC)OC1OC(COC(=O)CC(C)(O)CC(=O)O)C(OC2OC(CO)C(O)C(O)C2O)C(O)C1O (stereo unspecified),inactive,inactive,,
